Reference: PMC7862700, “An all-to-all approach to the identification of sequence-specific readers for epigenetic DNA modifications on cytosine”

Legend:
Assay in all cases: DAPPL (digital affinity profiling via proximity ligation, sequencing); 10 mM Tris-HCl pH 7.5, 50 mM NaCl, 1 mM DTT, 4% glycerol, room temperature, 30 min; GST-TFs on glutathione beads, 16-mer random dsDNA library, 0.1% formaldehyde crosslink after washing; high values mean tight binding
FLI1 = target: T1, FLI1 (Homo sapiens, UniProt Q01543 1-452); details: protein: recombinant; tags: N-terminal GST; dsDNA, one strand shown
T1 sequence: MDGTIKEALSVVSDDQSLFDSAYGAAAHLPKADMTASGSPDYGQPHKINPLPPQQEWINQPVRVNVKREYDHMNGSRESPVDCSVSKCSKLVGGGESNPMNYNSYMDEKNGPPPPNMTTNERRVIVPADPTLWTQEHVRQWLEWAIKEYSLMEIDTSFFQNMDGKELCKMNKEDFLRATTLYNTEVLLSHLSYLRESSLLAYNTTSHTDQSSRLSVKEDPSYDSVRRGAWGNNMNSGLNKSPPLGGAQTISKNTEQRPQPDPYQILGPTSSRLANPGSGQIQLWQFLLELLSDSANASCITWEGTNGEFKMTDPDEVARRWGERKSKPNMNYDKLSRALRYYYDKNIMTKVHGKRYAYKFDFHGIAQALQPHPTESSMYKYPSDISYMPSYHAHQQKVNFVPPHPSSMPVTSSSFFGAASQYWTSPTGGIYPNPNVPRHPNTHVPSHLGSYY
In short: (§1)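 GST fusions of human transcription factors were expressed in yeast and captured with glutathione beads. Once given DNA barcodes and pooled alongside a tag-only sample, they were incubated for 30 min at room temperature with 200 nmole of a random double-stranded 16-mer DNA library in Tris/NaCl/DTT/glycerol buffer, then washed, crosslinked (0.1% formaldehyde), proximity-ligated, PCR-amplified and sequenced on an Illumina NextSeq500. The binding signal of each hexamer is its read frequency for a factor divided by its frequency for the tag-only sample.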

ELK1 = target: T2, ELK1 (Homo sapiens, UniProt P19419 1-428); details: protein: recombinant; tags: N-terminal GST; dsDNA, one strand shown
T2 sequence: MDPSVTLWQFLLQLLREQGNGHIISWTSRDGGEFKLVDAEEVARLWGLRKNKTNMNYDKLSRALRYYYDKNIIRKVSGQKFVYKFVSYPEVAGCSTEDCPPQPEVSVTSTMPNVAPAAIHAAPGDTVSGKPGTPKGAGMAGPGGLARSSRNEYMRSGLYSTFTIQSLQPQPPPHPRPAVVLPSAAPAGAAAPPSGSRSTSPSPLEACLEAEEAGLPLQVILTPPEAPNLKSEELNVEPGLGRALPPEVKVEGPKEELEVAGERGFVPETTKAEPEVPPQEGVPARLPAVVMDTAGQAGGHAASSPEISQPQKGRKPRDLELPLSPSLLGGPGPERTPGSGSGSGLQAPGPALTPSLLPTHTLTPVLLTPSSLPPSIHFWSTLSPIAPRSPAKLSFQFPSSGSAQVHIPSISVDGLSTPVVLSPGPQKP
In short: as §1

GABPA = target: T3, GABPA (Homo sapiens, UniProt Q06546 1-454); details: protein: recombinant; tags: N-terminal GST; dsDNA, one strand shown
T3 sequence: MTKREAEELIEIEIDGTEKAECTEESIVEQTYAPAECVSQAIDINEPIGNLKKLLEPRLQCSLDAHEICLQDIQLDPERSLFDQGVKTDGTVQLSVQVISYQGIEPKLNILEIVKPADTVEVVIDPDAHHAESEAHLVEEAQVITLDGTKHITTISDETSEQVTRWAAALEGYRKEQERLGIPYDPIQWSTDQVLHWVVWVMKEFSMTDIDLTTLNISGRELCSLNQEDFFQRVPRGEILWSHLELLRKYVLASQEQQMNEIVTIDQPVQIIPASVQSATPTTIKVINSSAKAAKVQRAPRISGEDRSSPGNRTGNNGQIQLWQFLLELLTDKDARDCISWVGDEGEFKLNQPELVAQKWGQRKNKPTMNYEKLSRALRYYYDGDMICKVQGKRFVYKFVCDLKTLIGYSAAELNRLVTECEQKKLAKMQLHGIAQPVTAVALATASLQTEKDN
In short: as §1

ERG = target: T4, ERG (Homo sapiens, UniProt P11308 1-479); details: protein: recombinant; tags: N-terminal GST; dsDNA, one strand shown
T4 sequence: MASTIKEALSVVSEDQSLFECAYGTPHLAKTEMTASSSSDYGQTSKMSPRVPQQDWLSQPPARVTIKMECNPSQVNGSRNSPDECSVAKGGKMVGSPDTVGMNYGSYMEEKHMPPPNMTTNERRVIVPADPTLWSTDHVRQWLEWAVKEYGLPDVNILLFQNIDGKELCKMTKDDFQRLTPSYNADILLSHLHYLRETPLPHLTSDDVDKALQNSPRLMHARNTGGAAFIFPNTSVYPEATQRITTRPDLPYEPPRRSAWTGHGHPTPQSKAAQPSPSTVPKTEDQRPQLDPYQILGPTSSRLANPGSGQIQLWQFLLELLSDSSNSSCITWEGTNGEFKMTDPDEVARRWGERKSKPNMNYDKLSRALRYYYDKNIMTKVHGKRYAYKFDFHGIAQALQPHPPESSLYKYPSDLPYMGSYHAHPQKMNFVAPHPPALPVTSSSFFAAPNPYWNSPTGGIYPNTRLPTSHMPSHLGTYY
In short: as §1

ELF1 = ELF1 (Homo sapiens, UniProt P32519 1-619); details: protein: recombinant; tags: N-terminal GST; dsDNA, one strand shown
Chain of ELF1 (P32519 whole entry): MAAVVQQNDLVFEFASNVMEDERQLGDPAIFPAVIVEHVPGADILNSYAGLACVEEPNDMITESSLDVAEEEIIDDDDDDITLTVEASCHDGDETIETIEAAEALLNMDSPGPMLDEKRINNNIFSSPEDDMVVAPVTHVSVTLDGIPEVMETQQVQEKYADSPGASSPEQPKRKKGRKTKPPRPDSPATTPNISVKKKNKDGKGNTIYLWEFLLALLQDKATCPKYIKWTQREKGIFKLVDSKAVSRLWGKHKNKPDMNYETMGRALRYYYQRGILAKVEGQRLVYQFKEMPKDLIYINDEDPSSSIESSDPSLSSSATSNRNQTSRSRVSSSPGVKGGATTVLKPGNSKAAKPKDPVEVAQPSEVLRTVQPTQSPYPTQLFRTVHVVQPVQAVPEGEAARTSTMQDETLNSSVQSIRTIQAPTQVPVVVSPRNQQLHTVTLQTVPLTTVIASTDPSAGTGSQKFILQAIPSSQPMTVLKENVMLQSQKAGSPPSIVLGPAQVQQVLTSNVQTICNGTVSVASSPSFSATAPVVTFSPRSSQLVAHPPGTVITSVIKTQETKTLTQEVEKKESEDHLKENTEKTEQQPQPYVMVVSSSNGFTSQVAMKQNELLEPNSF
In short: as §1

EHF = target: T5, EHF (Homo sapiens, UniProt Q9NZC4 1-300); details: protein: recombinant; tags: N-terminal GST; dsDNA, one strand shown
T5 sequence: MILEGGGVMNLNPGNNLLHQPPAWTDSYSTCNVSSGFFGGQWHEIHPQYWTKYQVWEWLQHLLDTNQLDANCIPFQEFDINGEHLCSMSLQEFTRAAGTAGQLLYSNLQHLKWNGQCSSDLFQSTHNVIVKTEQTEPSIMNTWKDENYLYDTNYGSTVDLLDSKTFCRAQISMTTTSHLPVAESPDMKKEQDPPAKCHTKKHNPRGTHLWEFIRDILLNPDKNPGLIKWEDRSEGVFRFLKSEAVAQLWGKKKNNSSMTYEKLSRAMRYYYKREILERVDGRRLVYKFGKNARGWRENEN
In short: as §1

SPI1 = SPI1 (Homo sapiens, UniProt P17947 1-270); details: protein: recombinant; tags: N-terminal GST; dsDNA, one strand shown
In short: as §1

SPIB = SPIB (Homo sapiens, UniProt Q01892 1-262); details: protein: recombinant; tags: N-terminal GST; dsDNA, one strand shown
Chain of SPIB (Q01892 whole entry): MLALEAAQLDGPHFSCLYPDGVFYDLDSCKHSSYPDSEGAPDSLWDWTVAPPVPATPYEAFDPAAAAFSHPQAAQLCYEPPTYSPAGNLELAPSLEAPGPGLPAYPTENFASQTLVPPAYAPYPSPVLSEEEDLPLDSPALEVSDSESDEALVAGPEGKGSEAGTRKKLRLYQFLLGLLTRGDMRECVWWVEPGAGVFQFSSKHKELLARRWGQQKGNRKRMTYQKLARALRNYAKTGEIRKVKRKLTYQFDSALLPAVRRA
In short: as §1

ELK3 = target: T6, ELK3 (Homo sapiens, UniProt P41970 1-407); details: protein: recombinant; tags: N-terminal GST; dsDNA, one strand shown
T6 sequence: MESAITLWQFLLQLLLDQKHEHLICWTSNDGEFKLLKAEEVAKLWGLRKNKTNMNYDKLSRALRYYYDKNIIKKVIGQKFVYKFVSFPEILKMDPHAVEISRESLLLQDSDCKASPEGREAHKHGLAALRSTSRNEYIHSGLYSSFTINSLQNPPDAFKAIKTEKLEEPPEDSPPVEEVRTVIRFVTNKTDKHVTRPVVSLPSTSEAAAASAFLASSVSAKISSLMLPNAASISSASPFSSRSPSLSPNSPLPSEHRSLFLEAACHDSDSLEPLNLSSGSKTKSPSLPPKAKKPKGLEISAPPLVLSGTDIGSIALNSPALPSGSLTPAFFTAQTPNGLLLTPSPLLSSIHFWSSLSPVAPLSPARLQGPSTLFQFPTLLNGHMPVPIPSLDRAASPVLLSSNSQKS
In short: as §1

FEV = target: T7, FEV (Homo sapiens, UniProt Q99581 1-238); details: protein: recombinant; tags: N-terminal GST; dsDNA, one strand shown
T7 sequence: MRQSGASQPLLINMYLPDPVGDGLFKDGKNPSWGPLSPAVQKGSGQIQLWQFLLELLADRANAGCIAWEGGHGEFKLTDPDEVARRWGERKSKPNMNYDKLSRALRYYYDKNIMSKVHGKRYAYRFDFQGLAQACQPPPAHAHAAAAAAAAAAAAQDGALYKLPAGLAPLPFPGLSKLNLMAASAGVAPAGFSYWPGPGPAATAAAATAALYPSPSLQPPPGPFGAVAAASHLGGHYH
In short: as §1

ETV5 = ETV5 (Homo sapiens, UniProt P41161 1-510); details: protein: recombinant; tags: N-terminal GST; dsDNA, one strand shown
Chain of ETV5 (P41161 whole entry): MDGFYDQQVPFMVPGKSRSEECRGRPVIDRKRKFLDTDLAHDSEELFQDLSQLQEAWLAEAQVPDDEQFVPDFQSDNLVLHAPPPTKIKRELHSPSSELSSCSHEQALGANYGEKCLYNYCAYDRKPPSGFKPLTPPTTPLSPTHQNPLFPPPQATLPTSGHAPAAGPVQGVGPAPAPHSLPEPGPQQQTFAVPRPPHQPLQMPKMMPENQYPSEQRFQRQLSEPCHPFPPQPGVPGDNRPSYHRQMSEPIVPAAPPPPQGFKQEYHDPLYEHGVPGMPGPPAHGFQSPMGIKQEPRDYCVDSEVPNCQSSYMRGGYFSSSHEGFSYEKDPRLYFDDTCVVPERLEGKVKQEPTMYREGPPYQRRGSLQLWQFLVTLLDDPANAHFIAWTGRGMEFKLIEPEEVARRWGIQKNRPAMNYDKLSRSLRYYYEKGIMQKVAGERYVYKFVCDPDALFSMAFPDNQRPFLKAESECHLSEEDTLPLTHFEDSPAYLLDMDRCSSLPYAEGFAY
In short: as §1

HSF1 = HSF1 (Homo sapiens, UniProt Q00613 1-529); details: protein: recombinant; tags: N-terminal GST; chain copies: 3; dsDNA, one strand shown
Chain of HSF1 (Q00613 whole entry): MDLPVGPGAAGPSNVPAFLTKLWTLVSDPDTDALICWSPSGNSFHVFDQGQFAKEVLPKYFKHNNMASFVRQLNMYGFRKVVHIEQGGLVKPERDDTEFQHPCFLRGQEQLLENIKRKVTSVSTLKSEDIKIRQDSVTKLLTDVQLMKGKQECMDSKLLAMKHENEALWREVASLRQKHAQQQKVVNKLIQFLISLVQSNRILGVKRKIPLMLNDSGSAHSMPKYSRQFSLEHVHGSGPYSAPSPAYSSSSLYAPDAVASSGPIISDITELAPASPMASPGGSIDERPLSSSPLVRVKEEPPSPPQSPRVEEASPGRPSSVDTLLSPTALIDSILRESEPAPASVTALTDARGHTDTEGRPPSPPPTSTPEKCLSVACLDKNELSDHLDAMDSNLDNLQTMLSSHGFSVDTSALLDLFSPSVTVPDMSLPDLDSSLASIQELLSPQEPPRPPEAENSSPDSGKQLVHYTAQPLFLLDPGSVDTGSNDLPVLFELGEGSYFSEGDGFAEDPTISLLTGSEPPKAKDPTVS
In short: as §1

SPIC = target: T8, SPIC (Homo sapiens, UniProt Q8N5J4 1-248); details: protein: recombinant; tags: N-terminal GST; dsDNA, one strand shown
T8 sequence: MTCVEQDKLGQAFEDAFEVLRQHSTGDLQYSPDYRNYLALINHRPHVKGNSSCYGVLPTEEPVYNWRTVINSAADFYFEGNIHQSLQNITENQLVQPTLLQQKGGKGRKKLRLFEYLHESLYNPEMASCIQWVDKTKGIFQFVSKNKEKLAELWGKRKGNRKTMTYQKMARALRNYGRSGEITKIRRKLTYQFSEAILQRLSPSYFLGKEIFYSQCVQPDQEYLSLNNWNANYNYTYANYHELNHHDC
In short: as §1

ELF4 = ELF4 (Homo sapiens, UniProt Q99607 1-663); details: protein: recombinant; tags: N-terminal GST; dsDNA, one strand shown
Chain of ELF4 (Q99607 whole entry): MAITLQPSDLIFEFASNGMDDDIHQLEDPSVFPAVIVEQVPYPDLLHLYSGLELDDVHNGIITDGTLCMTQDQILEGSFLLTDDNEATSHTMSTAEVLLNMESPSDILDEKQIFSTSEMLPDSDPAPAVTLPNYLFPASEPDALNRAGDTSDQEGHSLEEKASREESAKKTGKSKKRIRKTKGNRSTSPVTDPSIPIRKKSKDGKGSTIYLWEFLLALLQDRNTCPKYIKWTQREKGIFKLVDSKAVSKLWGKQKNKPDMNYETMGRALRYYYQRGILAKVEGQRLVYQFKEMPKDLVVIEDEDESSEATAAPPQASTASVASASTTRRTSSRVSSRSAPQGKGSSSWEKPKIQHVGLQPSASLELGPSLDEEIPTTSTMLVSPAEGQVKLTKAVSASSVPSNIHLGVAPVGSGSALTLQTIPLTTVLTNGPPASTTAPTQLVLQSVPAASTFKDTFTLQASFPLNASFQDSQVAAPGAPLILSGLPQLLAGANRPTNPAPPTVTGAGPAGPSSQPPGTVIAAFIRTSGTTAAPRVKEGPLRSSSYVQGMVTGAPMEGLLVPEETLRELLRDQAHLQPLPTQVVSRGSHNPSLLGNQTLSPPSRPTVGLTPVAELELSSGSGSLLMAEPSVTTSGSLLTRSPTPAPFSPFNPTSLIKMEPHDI
In short: as §1

ELK4 = target: T9, ELK4 (Homo sapiens, UniProt P28324-2 1-405); details: protein: recombinant; tags: N-terminal GST; dsDNA, one strand shown
T9 sequence: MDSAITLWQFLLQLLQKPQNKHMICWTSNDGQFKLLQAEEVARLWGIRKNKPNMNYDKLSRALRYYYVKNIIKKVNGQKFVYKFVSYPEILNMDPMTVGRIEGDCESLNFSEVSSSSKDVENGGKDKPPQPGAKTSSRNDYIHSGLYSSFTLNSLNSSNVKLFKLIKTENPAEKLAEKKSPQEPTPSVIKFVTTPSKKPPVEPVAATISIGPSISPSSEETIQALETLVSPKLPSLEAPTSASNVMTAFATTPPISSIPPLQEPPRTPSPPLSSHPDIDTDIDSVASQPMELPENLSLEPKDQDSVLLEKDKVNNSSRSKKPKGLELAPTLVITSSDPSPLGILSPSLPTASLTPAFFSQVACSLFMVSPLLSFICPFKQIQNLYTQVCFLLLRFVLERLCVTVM
In short: as §1

ETV2 = target: T10, ETV2 (Homo sapiens, UniProt O00321 1-342); details: protein: recombinant; tags: N-terminal GST; dsDNA, one strand shown
T10 sequence: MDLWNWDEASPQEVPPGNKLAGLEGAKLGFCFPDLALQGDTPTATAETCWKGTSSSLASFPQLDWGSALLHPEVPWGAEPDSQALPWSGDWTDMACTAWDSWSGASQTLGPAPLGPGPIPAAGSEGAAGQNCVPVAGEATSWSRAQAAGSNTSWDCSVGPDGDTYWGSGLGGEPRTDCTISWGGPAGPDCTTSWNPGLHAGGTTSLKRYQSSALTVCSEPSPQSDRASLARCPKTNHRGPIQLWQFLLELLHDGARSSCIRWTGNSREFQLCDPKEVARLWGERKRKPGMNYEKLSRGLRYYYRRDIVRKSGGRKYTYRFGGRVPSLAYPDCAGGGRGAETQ
In short: as §1

ELF3 = target: T11, ELF3 (Homo sapiens, UniProt P78545 1-371); details: protein: recombinant; tags: N-terminal GST; dsDNA, one strand shown
T11 sequence: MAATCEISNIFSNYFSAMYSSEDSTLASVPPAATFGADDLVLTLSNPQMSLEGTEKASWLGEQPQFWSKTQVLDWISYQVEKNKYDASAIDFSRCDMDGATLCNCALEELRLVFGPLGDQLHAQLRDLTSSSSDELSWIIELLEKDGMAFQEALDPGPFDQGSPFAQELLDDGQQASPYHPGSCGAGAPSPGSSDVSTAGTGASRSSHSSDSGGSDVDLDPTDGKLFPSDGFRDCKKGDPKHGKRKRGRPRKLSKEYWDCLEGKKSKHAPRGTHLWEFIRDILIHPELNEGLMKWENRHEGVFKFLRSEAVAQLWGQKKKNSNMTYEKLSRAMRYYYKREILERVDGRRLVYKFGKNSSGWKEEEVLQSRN
In short: as §1

CRX = CRX (Homo sapiens, UniProt O43186 1-299); details: protein: recombinant; tags: N-terminal GST; dsDNA, one strand shown
Chain of CRX (O43186 whole entry): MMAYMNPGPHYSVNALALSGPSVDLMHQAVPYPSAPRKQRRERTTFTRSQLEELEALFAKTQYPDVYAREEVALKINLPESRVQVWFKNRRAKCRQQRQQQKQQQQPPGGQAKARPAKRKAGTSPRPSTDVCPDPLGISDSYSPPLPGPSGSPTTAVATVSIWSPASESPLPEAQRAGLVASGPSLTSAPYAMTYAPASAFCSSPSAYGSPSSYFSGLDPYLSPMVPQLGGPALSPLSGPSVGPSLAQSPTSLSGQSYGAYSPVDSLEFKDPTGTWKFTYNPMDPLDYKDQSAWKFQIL
In short: as §1

ETV1 = ETV1 (Homo sapiens, UniProt P50549 1-477); details: protein: recombinant; tags: N-terminal GST; dsDNA, one strand shown
Chain of ETV1 (P50549 whole entry): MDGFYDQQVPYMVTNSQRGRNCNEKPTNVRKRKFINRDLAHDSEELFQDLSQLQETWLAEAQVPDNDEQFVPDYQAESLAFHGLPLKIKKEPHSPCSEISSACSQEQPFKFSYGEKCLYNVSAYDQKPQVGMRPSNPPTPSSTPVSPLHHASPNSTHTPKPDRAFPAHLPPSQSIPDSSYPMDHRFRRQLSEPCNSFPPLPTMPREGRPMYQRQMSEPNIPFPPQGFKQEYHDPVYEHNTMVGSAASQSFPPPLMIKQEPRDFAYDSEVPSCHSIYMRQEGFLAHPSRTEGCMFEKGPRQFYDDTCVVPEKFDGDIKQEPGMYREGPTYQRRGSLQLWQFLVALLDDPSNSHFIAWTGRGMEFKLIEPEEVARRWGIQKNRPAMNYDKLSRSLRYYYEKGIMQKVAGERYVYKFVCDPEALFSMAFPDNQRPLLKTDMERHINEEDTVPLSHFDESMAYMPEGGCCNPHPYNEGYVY
In short: as §1

Sequence: ACTTGG
- binding signal (FLI1): 1.34 fold enrichment (6-mer frequency, TF over GST control)
- binding signal (ELK1): 1.19 fold enrichment (6-mer frequency, TF over GST control)
- binding signal (GABPA): 1.15 fold enrichment (6-mer frequency, TF over GST control)
- binding signal (ERG): 1.16 fold enrichment (6-mer frequency, TF over GST control)
- binding signal (ELF1): 1.34 fold enrichment (6-mer frequency, TF over GST control)
- binding signal (EHF): 1.1 fold enrichment (6-mer frequency, TF over GST control)
- binding signal (SPI1): 1.21 fold enrichment (6-mer frequency, TF over GST control)
- binding signal (SPIB): 1.25 fold enrichment (6-mer frequency, TF over GST control)
- binding signal (ELK3): 1.29 fold enrichment (6-mer frequency, TF over GST control)
- binding signal (FEV): 1.17 fold enrichment (6-mer frequency, TF over GST control)
- binding signal (ETV5): 1.21 fold enrichment (6-mer frequency, TF over GST control)
- binding signal (HSF1): 1.09 fold enrichment (6-mer frequency, TF over GST control)
- binding signal (SPIC): 1.27 fold enrichment (6-mer frequency, TF over GST control)
- binding signal (ELF4): 1.31 fold enrichment (6-mer frequency, TF over GST control)
- binding signal (ELK4): 1.28 fold enrichment (6-mer frequency, TF over GST control)
- binding signal (ETV2): 1.15 fold enrichment (6-mer frequency, TF over GST control)
- binding signal (ELF3): 1.36 fold enrichment (6-mer frequency, TF over GST control)
- binding signal (CRX): 1.1 fold enrichment (6-mer frequency, TF over GST control)
- binding signal (ETV1): 1.25 fold enrichment (6-mer frequency, TF over GST control)
